Active and inactive are the calls of the source.
Columns and labels:
[1] = test system: PRMT1 (protein arginine N-methyltransferase 1); experiment: PRMT1 binders on small-molecule microarrays, primary screen, biochemical, small-molecule microarray, 635 nm fluorescence (AID 1088); details: small-molecule microarray binding, higher = more signal;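 note: binding of Prmt1 protein to compounds spotted on small-molecule microarray slides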
[2] = yeast growth modulation, basal conditions, primary screen, YJM789 clinical isolate, OD600, 24 h (AID 1089);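 note: growth of clinical yeast isolate S. cerevisiae YJM 789 seeded 1000 cells per well; test concentration not given here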; details: S. cerevisiae YJM789 growth, higher = more signal, called active from +8 up or from −8 down
[3] = fission yeast growth modulation, primary screen, strain 972, OD600, 24 h, no modulator (AID 1090);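 note: basal condition with compound alone and no growth modifier present; test concentration not given here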; details: S. pombe 972 growth, higher = more signal, called active from +8 up or from −8 down
[4] = S. cerevisiae growth modulation with rapamycin, primary screen, strain BY4716, OD600, 96 h (AID 1091); details: higher = more signal, called active from +8 up or from −8 down; note: test concentration not given here
[5] = target: Torsin-1A-interacting protein 2 (Homo sapiens) (UniProt Q8NFQ8); experiment: LULL1 binders on small-molecule microarray, primary screen, cell lysate, human LULL1 lysate, 635/667 nm fluorescence (AID 1092); details: hLULL1 lysate binding, 635 nm fluorescence, higher = more signal;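 note: probe is lysate of COS7 cells overexpressing human LULL1; score merges per-feature 667 nm fluorescence with signal-to-noise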
[6] = E. coli growth modulation, two-sided OD650, primary screen, E. coli filamentation project, strain DRC41, 24 h (AID 1093); details: OD650, 24 h, higher = more signal, called active from +8 up or from −8 down;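 note: MC1000 strain lacking acrAB efflux and sulA so SOS filamentation is blocked; test concentration not given here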
[7] = small-molecule microarray binders of probe aLefty2, primary screen, biochemical, biotinylated probe, 635/667 nm fluorescence (AID 1094); details: higher = more signal;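 note: score merges spot fluorescence near 667 nm with spot signal-to-noise ratio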
[8] = test system: Noggin (protein binding on small-molecule microarray); experiment: Noggin binders on small-molecule microarray, primary screen, biochemical, 635/667 nm fluorescence (AID 1095); details: 635 nm fluorescence, higher = more signal;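 note: score merges 667 nm feature fluorescence with signal to noise over triplicate slides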
[9] = target: Neurogenic locus notch homolog protein 3 (Homo sapiens) (UniProt Q9UM47); experiment: NOTCH3 binders on small-molecule microarray, primary screen, biochemical, 635/667 nm fluorescence (AID 1096); details: NOTCH3 binding, 635 nm fluorescence, higher = more signal
[10] = small-molecule microarray binders of probe aEGFR, primary screen, biochemical, biotinylated probe, 635/667 nm fluorescence (AID 1097); details: higher = more signal;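 note: probe is a biotinylated anti-EGFR antibody binding compounds printed on slides; score combines fluorescence near 667 nm and signal to noise of each spot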

Chain of Neurogenic locus notch homolog protein 3 (Homo sapiens) (Q9UM47 whole entry, looked up): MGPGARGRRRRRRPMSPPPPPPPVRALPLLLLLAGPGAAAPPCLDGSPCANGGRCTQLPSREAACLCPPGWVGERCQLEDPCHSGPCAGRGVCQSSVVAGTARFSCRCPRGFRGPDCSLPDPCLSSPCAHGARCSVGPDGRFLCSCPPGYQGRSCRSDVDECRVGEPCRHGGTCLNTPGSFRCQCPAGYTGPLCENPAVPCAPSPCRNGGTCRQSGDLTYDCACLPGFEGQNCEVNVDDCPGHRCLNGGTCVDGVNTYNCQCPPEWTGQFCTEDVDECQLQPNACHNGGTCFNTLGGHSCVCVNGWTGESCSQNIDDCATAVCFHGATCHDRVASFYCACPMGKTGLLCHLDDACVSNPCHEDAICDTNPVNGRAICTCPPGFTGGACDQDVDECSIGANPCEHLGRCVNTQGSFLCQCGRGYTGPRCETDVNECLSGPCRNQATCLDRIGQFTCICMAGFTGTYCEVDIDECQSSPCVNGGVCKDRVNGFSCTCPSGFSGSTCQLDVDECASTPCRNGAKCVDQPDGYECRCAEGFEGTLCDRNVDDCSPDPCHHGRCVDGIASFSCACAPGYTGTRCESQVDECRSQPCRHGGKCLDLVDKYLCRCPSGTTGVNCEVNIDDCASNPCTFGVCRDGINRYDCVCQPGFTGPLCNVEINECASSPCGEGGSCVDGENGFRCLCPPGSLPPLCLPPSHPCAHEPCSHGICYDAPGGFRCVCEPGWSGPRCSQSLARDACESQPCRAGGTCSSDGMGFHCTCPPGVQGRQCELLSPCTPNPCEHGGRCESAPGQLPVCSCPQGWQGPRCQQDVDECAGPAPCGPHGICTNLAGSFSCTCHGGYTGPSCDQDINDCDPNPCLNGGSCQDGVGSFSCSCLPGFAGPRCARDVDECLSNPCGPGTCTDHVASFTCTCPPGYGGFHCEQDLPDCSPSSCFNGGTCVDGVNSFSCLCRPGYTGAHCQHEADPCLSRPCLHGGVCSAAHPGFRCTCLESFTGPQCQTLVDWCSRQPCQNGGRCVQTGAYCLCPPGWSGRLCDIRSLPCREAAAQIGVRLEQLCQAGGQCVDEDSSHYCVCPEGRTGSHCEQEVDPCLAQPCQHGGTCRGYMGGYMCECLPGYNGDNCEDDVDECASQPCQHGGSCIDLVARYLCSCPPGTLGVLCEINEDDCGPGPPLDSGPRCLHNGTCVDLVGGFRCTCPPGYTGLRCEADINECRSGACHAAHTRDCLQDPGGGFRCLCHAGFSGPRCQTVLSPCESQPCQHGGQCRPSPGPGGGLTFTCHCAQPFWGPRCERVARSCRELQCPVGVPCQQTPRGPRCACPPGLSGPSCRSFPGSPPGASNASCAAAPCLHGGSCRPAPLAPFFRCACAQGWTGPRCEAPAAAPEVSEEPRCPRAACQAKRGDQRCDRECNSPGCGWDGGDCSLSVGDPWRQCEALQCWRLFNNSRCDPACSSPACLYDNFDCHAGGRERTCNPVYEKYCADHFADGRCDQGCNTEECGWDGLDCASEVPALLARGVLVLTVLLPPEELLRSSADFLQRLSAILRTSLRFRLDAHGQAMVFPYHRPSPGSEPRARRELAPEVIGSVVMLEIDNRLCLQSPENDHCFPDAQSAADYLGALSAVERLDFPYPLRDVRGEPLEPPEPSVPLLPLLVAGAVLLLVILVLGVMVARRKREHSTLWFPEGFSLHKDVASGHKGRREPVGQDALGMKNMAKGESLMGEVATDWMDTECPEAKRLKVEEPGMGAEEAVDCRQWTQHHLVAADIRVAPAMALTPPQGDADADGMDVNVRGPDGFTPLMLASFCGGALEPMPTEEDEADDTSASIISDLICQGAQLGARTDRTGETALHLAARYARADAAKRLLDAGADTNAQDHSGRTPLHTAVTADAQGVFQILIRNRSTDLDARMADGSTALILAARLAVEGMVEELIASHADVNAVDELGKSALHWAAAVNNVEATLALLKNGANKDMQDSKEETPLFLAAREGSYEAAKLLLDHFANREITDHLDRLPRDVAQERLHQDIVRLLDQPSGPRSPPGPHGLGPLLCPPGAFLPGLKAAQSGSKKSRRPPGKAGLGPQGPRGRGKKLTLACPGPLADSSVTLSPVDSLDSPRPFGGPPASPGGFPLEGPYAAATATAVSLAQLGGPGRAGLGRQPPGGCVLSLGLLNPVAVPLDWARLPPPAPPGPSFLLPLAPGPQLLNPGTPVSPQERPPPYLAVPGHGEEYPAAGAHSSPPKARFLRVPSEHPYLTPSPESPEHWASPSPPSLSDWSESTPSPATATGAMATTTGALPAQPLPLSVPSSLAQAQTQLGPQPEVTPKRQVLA
Chain of Torsin-1A-interacting protein 2 (Homo sapiens) (Q8NFQ8 whole entry, looked up): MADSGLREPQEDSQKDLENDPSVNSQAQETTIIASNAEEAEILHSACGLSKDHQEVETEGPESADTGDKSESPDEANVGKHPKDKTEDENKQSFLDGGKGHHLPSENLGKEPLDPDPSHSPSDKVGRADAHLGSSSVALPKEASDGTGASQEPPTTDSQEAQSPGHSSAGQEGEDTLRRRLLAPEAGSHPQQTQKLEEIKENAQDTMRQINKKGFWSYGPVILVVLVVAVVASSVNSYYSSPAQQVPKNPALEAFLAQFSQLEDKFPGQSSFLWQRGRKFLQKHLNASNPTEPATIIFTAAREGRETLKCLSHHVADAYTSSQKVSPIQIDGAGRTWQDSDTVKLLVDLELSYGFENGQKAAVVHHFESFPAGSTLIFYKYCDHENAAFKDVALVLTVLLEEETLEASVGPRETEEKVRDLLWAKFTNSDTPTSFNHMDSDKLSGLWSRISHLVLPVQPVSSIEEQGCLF

Compound	composite z-score [1]	z-score [2]	z-score [3]	z-score [4]	composite z-score [5]	z-score [6]	composite z-score [7]	composite z-score [8]	composite z-score [9]	composite z-score [10]
COC(=O)C(CC#Cc1ccc2c(c1)[C@]1(C(=O)N2)[C@H](C(=O)NC[C@H](O)c2ccccc2)[C@H]2C(=O)O[C@H](c3ccccc3)[C@H](c3ccccc3)N2[C@@H]1c1ccc(OCCO)cc1)C(=O)OC	1.54	2.7 (inactive)	1.16 (inactive)	3.93 (inactive)	3.62	-0.207 (inactive)	0.14	1.87	1.05	0.345
CC(C)c1ccc(NN2C(C(O)c3c(F)cccc3Cl)C=CC3C(=O)N(c4ccccc4)C(=O)C32)cc1 (stereo not given)	1.48	0.808 (inactive)	1.83 (inactive)	1.63 (inactive)	3	-2.2 (inactive)	0.545	-0.041	1.07	0.431
COc1ccc(C#Cc2ccc3c(c2)[C@]2(C(=O)N3)[C@H](C(=O)NC[C@H](O)c3ccccc3)[C@H]3C(=O)O[C@H](c4ccccc4)[C@H](c4ccccc4)N3[C@@H]2c2ccc(OCCO)cc2)cc1	1.49	2.85 (inactive)	1.64 (inactive)	4.35 (inactive)	2.96	-0.508 (inactive)	-0.22	1.52	1.09	-0.0746
[N-]=[N+]=NCc1ccccc1C[C@]1(C(=O)NCCN2CCOCC2)N=C(c2ccc(OCCCO)cc2)O[C@H]1c1ccccc1N=[N+]=[N-]	1.56	-0.886 (inactive)	0.246 (inactive)	2.86 (inactive)	2.73	1.16 (inactive)	0.149	-0.0313	1.1	0.0488
O=C1O[C@@H](c2ccccc2)[C@@H](c2ccccc2)N2[C@@H](c3ccc(O)cc3)[C@]3(C(=O)Nc4ccc(C#CC5=CCCCC5)cc43)[C@@H](C(=O)O)[C@H]12	1.53	-2.6 (inactive)	-3.2 (inactive)	-2.21 (inactive)	2.86	3.68 (inactive)	0.246	0.878	0.925	-0.0315
CC(C)(C)N1CC=CC23O[C@@H]4C=CCOC(=O)[C@@H]4[C@H]2C(=O)N(CCCCCO)[C@@H]3C1=O (stereo not given in full)	-0.396	-0.256 (inactive)	-0.0499 (inactive)	-0.177 (inactive)	0.735	0.385 (inactive)	-0.215	-0.617	-0.374	-0.224
C=CCOC(=O)[C@@H]1[C@H]2C(=O)O[C@H](c3ccccc3)[C@H](c3ccccc3)N2[C@H](c2ccc(OCCOC(=O)[C@@H]3C[C@@H]4C(=O)NCC(=O)N4[C@@H]3c3cccc(OCCO)c3)cc2)[C@@]12C(=O)Nc1ccc(I)cc12	1.53	0.895 (inactive)	1.01 (inactive)	2.19 (inactive)	2.53	-0.637 (inactive)	-0.0654	1.14	1.1	0.0618
O=C/C=C/c1ccc2c(c1)OCO2	0.274	-3.66 (inactive)	-16.7 (active)	-1.69 (inactive)	-0.857	-1.98 (inactive)	-0.151	0.542	0.0863	-0.0978
CC(C)(C)OC(=O)CC[C@]1(C(=O)N2CCCCC2)N=C(c2ccc(OCCCO)cc2)O[C@H]1c1ccccc1N=[N+]=[N-]	1.54	0.589 (inactive)	0.402 (inactive)	0.73 (inactive)	3.05	1.62 (inactive)	0.292	1.21	1.01	0.872
COCCCNC(=O)[C@@]1(CCC(=O)OC(C)(C)C)N=C(c2ccc(OCCCO)cc2)O[C@H]1c1ccccc1CN=[N+]=[N-]	1.26	-0.187 (inactive)	-0.738 (inactive)	-0.363 (inactive)	3.74	0.316 (inactive)	0.194	0.624	1.06	0.305
O=C(CS)NCCCCCCNC(=O)[C@H]1C[C@H]2C(=O)NCC(=O)N2[C@H]1c1ccc(O)cc1	0.16	-0.408 (inactive)	0.0177 (inactive)	0.505 (inactive)	1.46	-0.449 (inactive)	-0.0903	0.384	0.0288	-0.136
COCCOC(=O)N1C(=O)[C@@]2(c3cc(C#Cc4ccc(OC)cc4)ccc31)[C@H](C(=O)N1CCN(c3ncccn3)CC1)[C@H]1C(=O)O[C@H](c3ccccc3)[C@H](c3ccccc3)N1[C@@H]2c1ccc(O)cc1	0.344	-1.94 (inactive)	-0.197 (inactive)	0.872 (inactive)	0.78	0.313 (inactive)	-0.247	0.587	0.213	-0.0978
N#Cc1ccc(NN2C(C(O)c3ccc([N+](=O)[O-])cc3)C=CC3C(=O)N(c4ccccc4)C(=O)C32)cc1 (stereo not given)	0.698	-0.0094 (inactive)	1.2 (inactive)	1.39 (inactive)	3.29	-1.75 (inactive)	0.0478	-0.299	1.06	0.0478
CCOC(=O)C1=CC[C@@H](c2ccccc2Cl)N(S(=O)(=O)c2ccc(C)cc2)C1	0.98	-2.37 (inactive)	0.307 (inactive)	0.661 (inactive)	2.24	-0.239 (inactive)	0.264	-0.434	1.04	-0.178
CCN(CC)c1ccc(N2CC=CC34O[C@@H]5/C=C\CCCOC(=O)C5[C@H]3C(=O)N(C(CO)C(C)C)[C@@H]4C2=O)cc1 (stereo not given in full)	0.0395	0.803 (inactive)	-0.193 (inactive)	-0.0204 (inactive)	2.03	-0.309 (inactive)	-0.168	-0.708	-0.0981	-0.198
Cc1cc(C)c(C(O)C2C=CC3C(=O)N(C)C(=O)C3N2Nc2ccccc2)c(C)c1 (stereo not given)	0.378	-0.304 (inactive)	0.569 (inactive)	-0.448 (inactive)	2.41	-1.32 (inactive)	1.24	0.0355	0.533	0.907
CC(C)CNC(=O)[C@@]1(c2ccc([N+](=O)[O-])cc2)CC(=O)N(CC23CC4CC(CC(C4)C2)C3)[C@@H]1c1ccc(CO)cc1I	1.54	0.951 (inactive)	0.864 (inactive)	3.26 (inactive)	3.06	-0.569 (inactive)	-0.0144	1.3	1.09	-0.0088
CC(C)C[C@@H]1NC(=O)[C@H]2C[C@@H](C(=O)NCCCCCNC(=O)CS)[C@@H](c3cccc(OCCO)c3)N2C1=O	1.53	-0.454 (inactive)	-0.267 (inactive)	0.0073 (inactive)	3.06	-0.187 (inactive)	0.106	1.98	1.07	0.111
CS(=O)(=O)CCOC(=O)C1=CC(c2ccc(CO)cc2)=CC(C2CC2)N(Cc2cc3c(cc2Br)OCO3)C=C1C(=O)OCCS(C)(=O)=O (stereo not given)	1.47	-0.938 (inactive)	-6.09 (inactive)	-0.247 (inactive)	2.83	0.514 (inactive)	0.17	0.782	0.929	0.0796
O=c1oc(-c2ccccc2)nc2cc(Br)ccc12	0.35	0.844 (inactive)	-1.43 (inactive)	-0.0605 (inactive)	0.711	0.258 (inactive)	-0.0478	0.625	0.693	-0.111
O=C1C2C=CC(C(O)c3ccc(F)cc3)N(Nc3ccccc3)C2C(=O)N1c1ccccc1 (stereo not given)	0.435	0.874 (inactive)	1.31 (inactive)	1.59 (inactive)	3.15	-0.754 (inactive)	0.388	-1.2	0.246	-0.0111
COc1ccc(C(O)C2C=CC3C(=O)N(c4ccccc4)C(=O)C3N2Nc2ccc([N+](=O)[O-])cc2)cc1OCc1ccccc1 (stereo not given)	0.923	-0.225 (inactive)	1.57 (inactive)	0.989 (inactive)	2.72	-1.29 (inactive)	1.25	0.322	1.11	0.852
C[C@]1(C(=O)NCc2ccccc2)c2ccccc2C(=O)N(Cc2ccc(OC(F)(F)F)cc2)[C@H]1c1ccc(CO)cc1	-0.0073	-0.913 (inactive)	-0.935 (inactive)	-0.67 (inactive)	2.06	1.36 (inactive)	-0.0719	0.0824	-0.184	-0.0689
CCOC(=O)C1=CCC(C(C)(C)C)N(S(=O)(=O)c2ccc(C)cc2)C1 (stereo not given)	1.54	-0.792 (inactive)	-1.75 (inactive)	1.66 (inactive)	3.3	-0.756 (inactive)	0.0277	1.47	1.13	0.139
C=CC[C@@]1(C(=O)O)N=C(c2ccc(OCCCO)cc2)O[C@@H]1c1ccccc1N=[N+]=[N-]	1.23	0.0908 (inactive)	-0.594 (inactive)	-1.46 (inactive)	3.24	0.0672 (inactive)	0.23	-0.203	-0.231	-0.0225
CCOC(=O)C[C@H]1[C@H](OC(=O)c2ccc(-c3ccccc3)cc2)[C@@H](NC(=O)c2ccc(-c3ccccc3)cc2)c2cc(OCCCO)ccc2N1C(=O)Cc1ccc(OC)cc1	-0.007	-0.907 (inactive)	0.321 (inactive)	0.16 (inactive)	0.856	-0.963 (inactive)	-0.0196	-0.31	-0.166	-0.0505
[N-]=[N+]=NCc1ccccc1C[C@@]1(C(=O)N2CCOCC2)N=C(c2ccc(OCCCO)cc2)O[C@@H]1c1ccccc1CN=[N+]=[N-]	1.58	0.466 (inactive)	-0.559 (inactive)	28 (active)	3.28	0.291 (inactive)	0.743	0.631	0.967	0.662

From PubChem BioAssay
